Test results published in PubChem BioAssay (Tox21).
Values without a mark were called inactive. The source made the active and inactive calls. Calls come from the whole dose curve; as a rule, active = well fitted curve in the direction sought with a large enough effect in the repeat runs; inconclusive = weak or mixed curves; inactive = flat fitted curve, though single readings scatter.
% is set by controls: 0 for no effect and ±100 for the full control effect.

Experiment: qHTS assay to test for compound auto fluorescence at 590 nm (red) in HepG2 cells (AID 720674)
Conditions: HepG2 autofluorescence, red 540/590 nm, 1 h; series mostly up to 91.3 µM
In short: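 Seeding: 2,000 HepG2 cells/well, MEM/10% FBS, overnight 37 C. Dosing: compound vs DMSO. Incubation: 1 hr, 37 C, 5% CO2. Read: fluorescence 540 ex/590 em, Rose Bengal sodium as red reference.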
For O=c1[nH]c2ccccc2n1CCCN1CCC(n2c(=O)[nH]c3cc(Cl)ccc32)CC1, the outcome was “inactive”.
With Fc1ccc(Oc2ccnc3cc(Cl)cc(Cl)c23)cc1 the outcome was “inactive”.
With CCCCCCCCc1ccc(O)cc1 the outcome was “inactive”.
With N#CCCC(Br)(C#N)CBr (stereo unspecified) the outcome was “inactive”.
For O=C(Nc1ccc2[nH]ccc2c1)c1cc2cc(F)ccc2n1Cc1cccc(F)c1, the outcome was “inactive”.
For CC(=O)[O-].[Tl+], the outcome was “inactive”.
For O=C(O)C1C2CCC(O2)C1C(=O)O (stereo unspecified), the outcome was “inactive”.
With CC(C)C1CCC(Cc2ccc(Cl)cc2)C1(O)Cn1cncn1 (stereo unspecified) the outcome was “inactive”.
With ClC1=C(Cl)[C@]2(Cl)[C@H]3[C@H]([C@H]4C=C[C@H]3C4)[C@@]1(Cl)C2(Cl)Cl the outcome was “inactive”.
For CN(C)C(=S)S, the outcome was “inactive”.
With CC(C)[C@H](C(=O)OC(C#N)c1cccc(Oc2ccccc2)c1)c1ccc(OC(F)F)cc1 (stereo partly specified) the outcome was “inactive”.
For CN(C)c1ccc(N=Nc2ccccc2)cc1, the outcome was “inactive”.
With CCCCN(CCCC)C(=S)[S-].CCCCN(CCCC)C(=S)[S-].[Zn+2] the outcome was “inactive”.
For N#CC(Cl)Cl, the outcome was “inactive”.
In the case of CC1(c2ccc(Oc3ccccc3)cc2)OC(=O)N(Nc2ccccc2)C1=O (stereo unspecified), the outcome is reported as “inactive”.
For C[C@@H]1CC[C@@]2(OC1)O[C@H]1[C@@H](O)[C@H]3[C@@H]4CC[C@H]5C[C@@H](O[C@@H]6O[C@H](CO)[C@H](O[C@@H]7O[C@H](CO)[C@@H](O)[C@H](O[C@@H]8OC[C@@H](O)[C@H](O)[C@H]8O)[C@H]7O[C@@H]7O[C@H](CO)[C@@H](O)[C@H](O[C@@H]8O[C@H](CO)[C@@H](O)[C@H](O)[C@H]8O)[C@H]7O)[C@H](O)[C@H]6O)[C@H](O)C[C@]5(C)[C@H]4CC[C@]3(C)[C@H]1[C@@H]2C, the outcome was “inactive”.
For [Hg+2].[I-].[I-], the outcome was “inactive”.
With CCOP(=O)(NC(C)C)Oc1ccc(SC)c(C)c1 (stereo unspecified) the outcome was “inactive”.
For C=CC(=O)OCCCCOC(=O)C=C, the outcome was “inactive”.
In the case of C[C@H]1CC[C@@H]2[C@@H](C)[C@H]3[C@H](C[C@H]4[C@@H]5CC=C6CC(O[C@@H]7O[C@H](CO)[C@H](O)[C@H](O[C@@H]8O[C@H](CO)[C@@H](O)[C@H](O)[C@H]8O)[C@H]7O[C@H]7O[C@@H](C)[C@H](O)[C@@H](O)[C@H]7O)CC[C@]6(C)[C@H]5CC[C@]34C)N2C1 (stereo partly specified), the outcome is reported as “inactive”.
With N#C/C=C/C#N the outcome was “inactive”.
In the case of Oc1cc(Cl)c(Cl)c(Cl)c1, the outcome is reported as “inactive”.
With CN(C)C(=S)[S-].CN(C)C(=S)[S-].[Cu+2] the fluorescence, relative to Rose Bengal was 0.166% [at 18.6 µM].
In the case of O=C/C(Cl)=C(/Cl)C(=O)O, the outcome is reported as “inactive”.
In the case of O=[N+]([O-])c1cc(C(F)(F)F)c(Cl)c([N+](=O)[O-])c1Cl, the outcome is reported as “inactive”.
For Oc1ccc(C(=C(Cl)Cl)c2ccc(O)cc2)cc1, the outcome was “inactive”.
With CN(C)S(=O)(=O)N(SC(F)(Cl)Cl)c1ccccc1 the outcome was “inactive”.
With CC(=O)Nc1ccc2c(c1)Cc1ccccc1-2 the outcome was “inactive”.
In the case of CC(=O)[O-].CC(=O)[O-].O.O.[Cd+2], the outcome is reported as “inactive”.
In the case of O=[N+]([O-])O.O=[N+]([O-])O.[Cd], the outcome is reported as “inactive”.
In the case of CCCCCCCCCCCCBr, the outcome is reported as “inactive”.
For Nc1ccccc1C(=O)OC/C=C/c1ccccc1, the outcome was “inactive”.
In the case of Nc1ccc(Cc2ccc(N)c(Cl)c2)cc1Cl, the outcome is reported as “inactive”.
In the case of CCCSP(=O)(OCC)SCCC, the outcome is reported as “inactive”.
With CC(C)OC(=O)C(O)(c1ccc(Cl)cc1)c1ccc(Cl)cc1 the outcome was “inactive”.
With CC(=O)[O-].CC(=O)[O-].[Hg+2] the outcome was “inactive”.
In the case of [Cd+2].[Cl-].[Cl-], the outcome is reported as “inactive”.
In the case of CC1(C)C(/C=C(\Cl)C(F)(F)F)C1C(=O)OC(C#N)c1cccc(Oc2ccccc2)c1 (stereo unspecified), the outcome is reported as “inactive”.

Experiment: qHTS assay to test for compound auto fluorescence at 535 nm (green) in HepG2 cells (AID 720675)
Conditions: green autofluorescence 485/535 nm, 1 h; series mostly up to 91.3 µM
With O=c1[nH]c2ccccc2n1CCCN1CCC(n2c(=O)[nH]c3cc(Cl)ccc32)CC1 the outcome was “inactive”.
With Fc1ccc(Oc2ccnc3cc(Cl)cc(Cl)c23)cc1 the outcome was “inactive”.
For CCCCCCCCc1ccc(O)cc1, the outcome was “inactive”.
For N#CCCC(Br)(C#N)CBr (stereo unspecified), the outcome was “inactive”.
With O=C(Nc1ccc2[nH]ccc2c1)c1cc2cc(F)ccc2n1Cc1cccc(F)c1 the outcome was “inactive”.
For CC(=O)[O-].[Tl+], the outcome was “inactive”.
For O=C(O)C1C2CCC(O2)C1C(=O)O (stereo unspecified), the outcome was “inactive”.
With CC(C)C1CCC(Cc2ccc(Cl)cc2)C1(O)Cn1cncn1 (stereo unspecified) the outcome was “inactive”.
For ClC1=C(Cl)[C@]2(Cl)[C@H]3[C@H]([C@H]4C=C[C@H]3C4)[C@@]1(Cl)C2(Cl)Cl, the outcome was “inactive”.
For CN(C)C(=S)S, the outcome was “inactive”.
With CC(C)[C@H](C(=O)OC(C#N)c1cccc(Oc2ccccc2)c1)c1ccc(OC(F)F)cc1 (stereo partly specified) the outcome was “inactive”.
In the case of CN(C)c1ccc(N=Nc2ccccc2)cc1, the outcome is reported as “inactive”.
For CCCCN(CCCC)C(=S)[S-].CCCCN(CCCC)C(=S)[S-].[Zn+2], the outcome was “inactive”.
With N#CC(Cl)Cl the outcome was “inactive”.
For CC1(c2ccc(Oc3ccccc3)cc2)OC(=O)N(Nc2ccccc2)C1=O (stereo unspecified), the outcome was “inactive”.
For C[C@@H]1CC[C@@]2(OC1)O[C@H]1[C@@H](O)[C@H]3[C@@H]4CC[C@H]5C[C@@H](O[C@@H]6O[C@H](CO)[C@H](O[C@@H]7O[C@H](CO)[C@@H](O)[C@H](O[C@@H]8OC[C@@H](O)[C@H](O)[C@H]8O)[C@H]7O[C@@H]7O[C@H](CO)[C@@H](O)[C@H](O[C@@H]8O[C@H](CO)[C@@H](O)[C@H](O)[C@H]8O)[C@H]7O)[C@H](O)[C@H]6O)[C@H](O)C[C@]5(C)[C@H]4CC[C@]3(C)[C@H]1[C@@H]2C, the outcome was “inactive”.
With [Hg+2].[I-].[I-] the outcome was “inactive”.
With CCOP(=O)(NC(C)C)Oc1ccc(SC)c(C)c1 (stereo unspecified) the outcome was “inactive”.
For C=CC(=O)OCCCCOC(=O)C=C, the outcome was “inactive”.
For C[C@H]1CC[C@@H]2[C@@H](C)[C@H]3[C@H](C[C@H]4[C@@H]5CC=C6CC(O[C@@H]7O[C@H](CO)[C@H](O)[C@H](O[C@@H]8O[C@H](CO)[C@@H](O)[C@H](O)[C@H]8O)[C@H]7O[C@H]7O[C@@H](C)[C@H](O)[C@@H](O)[C@H]7O)CC[C@]6(C)[C@H]5CC[C@]34C)N2C1 (stereo partly specified), the outcome was “inactive”.
In the case of N#C/C=C/C#N, the outcome is reported as “inactive”.
In the case of Oc1cc(Cl)c(Cl)c(Cl)c1, the outcome is reported as “inactive”.
For CN(C)C(=S)[S-].CN(C)C(=S)[S-].[Cu+2], the fluorescence, % of fluorescein control was -0.0148% [at 18.6 µM].
With O=C/C(Cl)=C(/Cl)C(=O)O the outcome was “inactive”.
For O=[N+]([O-])c1cc(C(F)(F)F)c(Cl)c([N+](=O)[O-])c1Cl, the outcome was “inactive”.
With Oc1ccc(C(=C(Cl)Cl)c2ccc(O)cc2)cc1 the outcome was “inactive”.
In the case of CN(C)S(=O)(=O)N(SC(F)(Cl)Cl)c1ccccc1, the outcome is reported as “inactive”.
For CC(=O)Nc1ccc2c(c1)Cc1ccccc1-2, the outcome was “inactive”.
With CC(=O)[O-].CC(=O)[O-].O.O.[Cd+2] the outcome was “inactive”.
For O=[N+]([O-])O.O=[N+]([O-])O.[Cd], the outcome was “inactive”.
For CCCCCCCCCCCCBr, the outcome was “inactive”.
With Nc1ccccc1C(=O)OC/C=C/c1ccccc1 the outcome was “inactive”.
In the case of Nc1ccc(Cc2ccc(N)c(Cl)c2)cc1Cl, the outcome is reported as “inactive”.
For CCCSP(=O)(OCC)SCCC, the outcome was “inactive”.
In the case of CC(C)OC(=O)C(O)(c1ccc(Cl)cc1)c1ccc(Cl)cc1, the outcome is reported as “inactive”.
In the case of CC(=O)[O-].CC(=O)[O-].[Hg+2], the outcome is reported as “inactive”.
With [Cd+2].[Cl-].[Cl-] the outcome was “inactive”.
For CC1(C)C(/C=C(\Cl)C(F)(F)F)C1C(=O)OC(C#N)c1cccc(Oc2ccccc2)c1 (stereo unspecified), the outcome was “inactive”.
